Results: PubChem BioAssay AID463173 (ICCB-Longwood Screening Facility, Harvard Medical School, 2010)
The whole screen tested about 52,000 compounds, of which about 1,700 (3.3%) were called active. No stated cut-off is given here; in the data, active means survival mostly below about 52% (no sharp cut-off); inactive means mostly above about 56%. The entries come from a sample that favours actives as a whole.

System: Wild type
Assay: growth inhibition of S. aureus wild type versus tarO mutant, primary screen, teichoic acid synthesis inhibitors, RN4220, OD600 (AID 463173)
Settings: S. aureus RN4220 wild type/DeltatarO growth, OD600, 18 h, stronger effect = lower value, screened at 18.75 µg/mL (by protocol)

Row | Compound | survival
1 | COc1ccc(CNC(=O)c2ccc(-c3nc(CSc4ccccc4)c(C)o3)cc2)cc1OC | 77% (inactive)
2 | O=C(NCC(c1ccco1)S(=O)(=O)c1cccs1)c1ccc(F)c(F)c1 (stereo not drawn) | 78% (inactive)
3 | COc1cccc(-n2c(C)nc3c(cnn3-c3ccc(C)c(C)c3)c2=O)c1 | 54% (inactive)
4 | Cc1ccccc1NC(=O)c1c(NC(=O)c2ccncc2)sc2c1CCC(C(C)(C)C)C2 (stereo not drawn) | 91% (inactive)
5 | C#CCSc1nc(-c2ccccc2)cc(-c2ccccc2)c1C#N | 70% (inactive)
6 | O=c1[nH]c2ccc(NCc3ccc(-c4ccc(Cl)cc4)o3)cc2[nH]1 | 111% (inactive)
7 | CCOc1cc(C(=O)N2CCC(c3ccncc3)CC2)cc(OCC)c1OCC | -1% (active)
8 | Cc1cc(C)cc(OC(=O)c2cc(-c3ccc4c(c3)OCCO4)on2)c1 | -7% (active)
9 | CCN(CC)C(=O)C1=C(C)Nc2nc3ccccc3n2C1c1ccc(Br)cc1 (stereo not drawn) | 80% (inactive)
10 | CCc1ccc(NC(=O)CSc2nc(=O)n(Cc3ccncc3)c3c2CCC3)cc1 | 80% (inactive)
11 | Cc1ccccc1NC(=O)C(=O)NCC1(c2ccccc2)CCCC1 | 94% (inactive)
12 | O=C(CCn1ccc2cc(S(=O)(=O)N3CCCC3)ccc21)NCc1cccc(Cl)c1 | -1% (active)
13 | CC(C)NC(=O)C1CCCCC1C(=O)O (stereo not drawn) | 88% (inactive)
14 | O=S1(=O)CCC(c2ccccc2)C1 (stereo not drawn) | 100% (inactive)
15 | O=C(Nc1cc(F)ccc1F)c1ccc(CN2CC(=O)N3CCCCC3C2=O)cc1 (stereo not drawn) | 76% (inactive)
16 | Cc1ccc(CNCc2c(C(=O)O)n(Cc3ccccc3C)c3cc(C)ccc23)cc1 | 63% (inactive)
17 | CC(C)(C)OC(=O)N1CCC(c2c(C(=O)NCc3ccccc3)cnn2-c2ccc(F)cc2)CC1 | 133% (inactive)
18 | CC(=O)Nc1ccc(NC(=O)CCNS(=O)(=O)c2cccc3nsnc23)cc1 | 89% (inactive)
19 | NS(=O)(=O)c1cccc(S(N)(=O)=O)c1 | 117% (inactive)
20 | O=C(c1noc2c1CCCCC2)N1CCN(c2cccc(C(F)(F)F)c2)CC1 | -3% (active)

Row | Compound | survival
21 | Cc1ccc(NC(=O)CN2C(=O)C3(SCC(=O)N3c3ccc(F)c(F)c3)c3ccccc32)c(C)c1 (stereo not drawn) | 69% (inactive)
22 | CCOc1ccc(-n2c(C)nc3cc(C(=O)NCCC4=CCCCC4)ccc32)cc1 | -6% (active)
23 | O=C(COCc1cc(-c2ccco2)on1)Nc1cccc(O)c1 | 73% (inactive)
24 | CCc1ccc(N2C(=O)CSC23C(=O)N(Cc2ccc(C)cc2)c2ccccc23)cc1 (stereo not drawn) | 66% (inactive)
25 | COc1ccc(-c2nc3ccccc3n3c(-c4ccccc4)c4c(=O)n(C)c(=O)n(C)c4c23)cc1 | 80% (inactive)
26 | Cc1ccc(NC(=O)c2ccccc2Br)c(C(=O)c2ccccc2)c1 | 25% (inactive)
27 | COc1ccc(C2C(=O)N(C3CCCCC3)CC(=O)N2CCc2ccc(C)cc2)cc1OC (stereo not drawn) | 82% (inactive)
28 | COCCNC(=O)CCn1c(=O)c2cc(OC)c(OC)cc2n(CC(=O)Nc2ccccc2OC)c1=O | 89% (inactive)
29 | CCC1CCCCN1S(=O)(=O)c1cc2c3c(c1)CC(=O)N3CCC2 (stereo not drawn) | 95% (inactive)
30 | Cc1ccc(C(=O)c2oc3ccccc3c2NC(=O)c2nc(S(C)(=O)=O)ncc2Cl)cc1F | 83% (inactive)
31 | COc1cc(CNc2ccc3[nH]c(=O)[nH]c3c2)cc(Br)c1OCc1ccc(F)cc1 | 117% (inactive)
32 | COc1ccc(CCNc2nc(-c3ccc(OC)c(OC)c3)cc(C(F)(F)F)n2)cc1OC | 0% (active)
33 | CCCCc1nn2c(=O)cc(COC(=O)C3CCCCC3)nc2s1 | 70% (inactive)
34 | Clc1ccccc1Cn1c(-c2cccs2)nc2ccccc21 | -3% (active)
35 | Cc1ccc(-c2nnc(SCc3ccccc3C#N)o2)cc1 | 66% (inactive)
36 | Cc1cc(C)cc(NC(=O)c2ccc3c(c2)nnn3C2CCCC2)c1 | 121% (inactive)
37 | COc1ccc(Nc2cc(C(=O)NCCCN(C)C3CCCCC3)c3ccccc3n2)c(OC)c1 | 92% (inactive)
38 | CCCCOc1ccc(CN2C(=O)C(=O)c3cc(Br)cc(C)c32)cc1OC | 59% (inactive)
39 | COc1ccc(CNC(=O)C(=O)NCC(c2ccc3c(c2)OCO3)N2CCOCC2)cc1 (stereo not drawn) | 80% (inactive)
40 | CCCC(C(=O)Nc1cc(C)c(Cl)cc1OC)N1Cc2ccccc2C1=O (stereo not drawn) | 71% (inactive)

Row | Compound | survival
41 | O=C1CS(=O)(=O)C2(C(=O)N(Cc3ccccc3)c3ccccc32)N1c1ccccc1 (stereo not drawn) | 132% (inactive)
42 | COc1ccc(CCNC(=O)c2ccc3nc(Cc4ccccc4)oc3c2)cc1OC | 124% (inactive)
43 | O=C(CSc1ccccc1)N1CCc2c([nH]c3ccccc23)C1c1ccc(Cl)cc1 (stereo not drawn) | 64% (inactive)
44 | O=C(CN1c2ccccc2S(=O)(=O)c2ccccc21)Nc1ccccc1Cl | 65% (inactive)
45 | CCOc1ccc(CNC(=O)CN2C(=O)CCn3nc(-c4cn(C)c5ccccc45)cc32)cc1OC | -6% (active)
46 | CCC(=O)OCCCNc1nc(-c2ccc(Cl)cc2)nc2ccccc12 | -2% (active)
47 | CCOC(=O)C(Cc1ccccc1)N1C(=O)c2ccccc2C1=O (stereo not drawn) | 104% (inactive)
48 | CCCCCn1c(C(C)NC(=O)c2ccccc2)nc2ccccc21 (stereo not drawn) | 77% (inactive)
49 | Cc1cc(C)n(-c2nc3ccccc3nc2Nc2ccc(Cl)cc2Cl)n1 | 86% (inactive)
50 | Cc1ccc(-c2nc3ccccn3c2Nc2ccc3c(c2)OCO3)o1 | 48% (inactive)
51 | Cc1ccc(C2c3c(-c4ccccc4O)n[nH]c3C(=O)N2CCc2ccccc2)cc1 (stereo not drawn) | 58% (inactive)
52 | Cc1ccccc1NC(=O)c1c(NC(=O)c2ccccc2)sc2c1CCC2 | 137% (inactive)
53 | COc1ccc(N2CCN(c3nc4ccc(C)cc4n4nnnc34)CC2)cc1 | -6% (active)
54 | COc1cccc(NC(=O)CCc2nnc3n(Cc4ccccc4Cl)c(=O)c4ccccc4n23)c1 | 84% (inactive)
55 | COc1ccc(S(=O)(=O)c2cnc3ccc(Cl)cc3c2N2CCCCC2C)cc1 (stereo not drawn) | 23% (inactive)
56 | COc1ccc(CNC(=O)c2ccc3nc(CCc4ccccc4)oc3c2)cc1 | -2% (active)
57 | CCOc1ccccc1NC(=O)c1c(NC(=O)c2ccccc2C)sc2c1CCC(C)C2 (stereo not drawn) | 75% (inactive)
58 | COc1ccccc1CNC(=O)CCC1N=C2c3ccccc3N=C(SCc3ccc(C)cc3)N2C1=O (stereo not drawn) | 118% (inactive)
